Bioassay records deposited in PubChem BioAssay by several laboratories.
CYP2C9 inh = inhibitors of human CYP2C9; 20% of 96,000 active; AID 777; inhibition, % at 5 µM; P11712; CYP2C9 Supersomes, luciferin-H conversion, luminescence;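 active means blocking of liver enzyme CYP2C9 beyond about 50% at 5 µM, limit read from the data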
Target sequence (P11712 whole entry, looked up): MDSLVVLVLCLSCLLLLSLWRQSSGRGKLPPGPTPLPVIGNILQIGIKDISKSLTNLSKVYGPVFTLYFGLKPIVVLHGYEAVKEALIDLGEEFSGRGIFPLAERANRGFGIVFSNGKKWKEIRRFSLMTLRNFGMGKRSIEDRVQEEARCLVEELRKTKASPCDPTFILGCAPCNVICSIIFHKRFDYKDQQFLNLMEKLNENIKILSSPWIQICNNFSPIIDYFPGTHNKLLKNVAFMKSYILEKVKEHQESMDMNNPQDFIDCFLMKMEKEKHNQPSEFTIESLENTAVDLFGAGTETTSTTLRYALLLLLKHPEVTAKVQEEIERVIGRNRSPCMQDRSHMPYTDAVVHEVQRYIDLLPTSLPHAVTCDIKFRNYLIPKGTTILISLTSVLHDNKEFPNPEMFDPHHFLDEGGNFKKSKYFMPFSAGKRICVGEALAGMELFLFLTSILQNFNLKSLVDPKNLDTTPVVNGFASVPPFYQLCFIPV
CYP2C9 act = increases human cytochrome P450 2C9 activity. recombinant CYP2C9, luciferin-H conversion, luminescence; active compounds read high; factor 1 = untreated enzyme, 0 = blocked. P11712. activation factor at 5 µM. 1.4% of 96,000 active. AID 1024;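 active means activation factor of 2 or more for CYP2C9 at a 5 µM dose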
CYP2C19 inhib = blocks human cytochrome P450 2C19. P33261. CYP2C19 Supersomes, luciferin-H EGE luminescence, 30 min. inhibition, % at 5 µM. 21% of 96,000 active;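 active means CYP2C19 inhibition above a set limit at 5 µM in the primary screen, cut at about 50% in these data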
PostGolgi ctrl = growth of the yeast control strain, post-Golgi counter-screen. efflux-deficient yeast background strain, growth absorbance A615, 16 h. inhibition, % at 10 µM. 5% of 98,000 active. AID 738
CYP2C19 act = activators of human cytochrome P450 2C19; P33261; recombinant CYP2C19, luciferin-H EGE luminescence; active compounds read high; 0 = fully inhibited enzyme, 1 = untreated enzyme; activation factor at 5 µM; 96,000 tested, under 10 active; AID 1025;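 active means activation factor of at least 2 at 5 µM in the primary screen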
PostGolgi yeast = growth inhibition of a yeast mutant, post-Golgi transport screen; inhibition, % at 10 µM; AID 739; 0.9% of 98,000 active; post-Golgi transport phenotypic cell assay;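 further: yeast cells grown in 1536-well plates; yeast grown about 18 h at 30C before absorbance read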
A number is an active result; - = inactive; . = no result shown. A selection: hits, their analogues and other compounds. The true share with any hit is near 32%. Unless noted, no stated cut-off is given here; in the data, active means inhibition above about 30%; inactive means the rest.

SMILES	CYP2C9 inh	CYP2C9 act	CYP2C19 inhib	PostGolgi ctrl	CYP2C19 act	PostGolgi yeast
Cc1cc(C)c(C#N)c(N2CCCC2)n1	-	-	-	-	-	-
CCNC(=O)CC1C(=O)N(c2ccccc2)C(=O)N1Cc1ccc(OC)cc1 (stereo not drawn)	-	-	-	-	-	-
Cc1nn(C(=O)c2cccs2)c(C)c1CN1C(=O)c2ccccc2C1=O	-	-	-	-	-	-
O=C(Nc1nc(-c2ccc(S(=O)(=O)N3CCOCC3)cc2)cs1)c1ccccc1	-	-	-	-	-	-
N#C/C(=C\c1ccc(Cl)cc1)c1n[nH]c(Cn2cncn2)n1	68	-	-	-	-	-
COc1ccc(Cl)cc1C(=O)NNC(=S)NC(=O)c1cc(-c2ccc(Cl)cc2)nc2ccccc12	.	.	.	-	.	-
CC1=C(C(=O)Nc2ccccc2)C(c2ccc(C)o2)n2c(s/c(=C\c3ccco3)c2=O)=N1 (stereo not drawn)	85	-	69	-	-	-
Cc1cc(NC(=O)Cn2cnc3c2c(=O)n(C)c(=O)n3C)n(-c2ccccc2)n1	-	-	-	-	-	-
COc1ccc(C(=O)NC(C)(C)C)cc1S(=O)(=O)N1CCCC1	53	-	-	-	-	-
CCOC(=O)c1ccc(NC(=O)CSc2nnc(CNC(=O)c3ccccc3F)o2)cc1	-	-	-	-	-	-
COc1ccc(OC)c(NC(=O)c2cc3ccccc3o2)c1	-	-	-	-	-	-
COc1cccc(S(=O)(=O)Nc2ccc3sc(C)nc3c2)c1	95	-	100	-	-	-
Cc1cc(C(=O)CSc2nc3ccccc3n2C)c(C)n1C	-	3.4	-	-	-	-
COc1ccccc1OCc1ccc(C(=O)NCCN(C)C)o1	-	-	-	-	-	-
CC(C)C(=O)c1cc2c(cc1NC(=O)c1cccs1)OCCO2	-	-	-	-	-	-
N#Cc1ccc(N2CCN(C(=O)c3cccc(F)c3)CC2)c(F)c1	-	-	92	-	-	-
CCC1CCCCN1C(=O)c1nn2cccnc2c1Cl (stereo not drawn)	-	-	-	-	-	-
CCOC(=O)c1c(C)oc2ccc(NS(=O)(=O)c3cccs3)cc12	78.9	-	63.6	-	-	-
CCC(=O)c1ccc(OCC(O)CN(CCc2ccccc2)Cc2ccccc2)cc1 (stereo not drawn)	70	-	53	52	-	-
Cn1cc(C(=O)c2ccc(Cl)cc2Cl)cc1C(=O)N/N=C(\N)COc1ccc(Cl)cc1Cl	86	-	-	-	-	-
CN1CCN(CCCNC(=O)CCCOc2cc(=O)n(C)c3ccccc23)CC1	-	-	-	-	-	-
O=[N+]([O-])c1ccccc1CNC(Cc1ccccc1)c1ccccc1 (stereo not drawn)	-	-	90	-	-	-
COc1ccc(CN(C(=O)CSc2nnc(-c3ccc(F)cc3)o2)c2ccc(F)cc2)cc1	68	-	54	38	-	-
COc1ccc(C(=O)c2c[nH]c3ccccc23)cc1	-	-	-	-	-	-
COc1ccc(C(=O)NC(C)c2nnc(SCC(=O)Nc3nc(C)cs3)n2C)cc1 (stereo not drawn)	-	-	-	-	-	-
SMILES	CYP2C9 inh	CYP2C9 act	CYP2C19 inhib	PostGolgi ctrl	CYP2C19 act	PostGolgi yeast
O=C(c1ccco1)N1CCN(Cc2cccc(F)c2)CC1	-	-	-	-	-	-
CC(C)[C@H](NC(=O)NCCc1ccc(Cl)cc1)C(=O)O	-	-	-	-	-	-
CC(=O)C1=C(C)NC(C)=C(C(C)=O)C1c1ccc(-c2ccccc2Cl)o1	97	-	86	-	-	-
COc1cc(C2c3c(-c4ccccc4)n[nH]c3C(=O)N2c2ccccc2)ccc1O (stereo not drawn)	92	-	77	-	-	-
CC(=O)c1c(C)nc(-c2ccc(Cl)cc2Cl)n1O	.	.	.	-	.	-
COc1ccc(NC(=O)CSc2nnc(Cc3cccn3C)n2-c2ccc(F)cc2)cc1	-	-	-	-	-	-
Nc1ccc(Nc2nc(-c3ccncc3)cs2)cc1	62	-	61	-	-	-
COc1cccc(-c2noc(-c3cccs3)n2)c1	-	-	-	-	-	-
COc1ccc(-c2noc(C)c2-c2ccc3ccccc3n2)c(O)c1	72.0	-	100.2	48.6	-	-
Cc1cc(Cl)ccc1OC(C)C(=O)Nc1ccccc1N1CCOCC1 (stereo not drawn)	97	-	90	-	-	-
O=C(CSc1nc2ccsc2c(=O)n1NC(=O)c1ccccc1)NCc1ccco1	64	-	60	-	-	-
CN1CCN(c2nc(N3CCN(c4ccccc4)CC3)ncc2F)CC1	-	-	62	-	-	-
Cc1cc(OCC(=O)Nc2ccncc2)c(C)cc1Br	100	-	100	-	-	-
N#Cc1cc2c(nc1SCC(=O)Nc1nccs1)CCCCC2	54	-	-	-	-	-
CCN(CC(=O)Nc1ccc2c(c1)OCCO2)C(=O)CC1CCCC1	-	-	-	-	-	-
CN(C)S(=O)(=O)c1ccc2c(c1)c(=O)c(C(=O)NCCCN1CCCCCC1)cn2C	-	-	-	-	-	-
COc1ccc(C(=O)N2CC3(CC(c4cccc([N+](=O)[O-])c4)=NO3)C[C@H]2C(=O)NCC(N)=O)cc1 (stereo partly drawn)	-	-	-	-	-	-
COc1cccc(C(=O)Nc2ccccc2N2CCCC2)c1	-	-	69	-	-	-
CN(CCc1ccccn1)C(=O)CN(C)S(=O)(=O)c1ccc2c(c1)c(=O)n(C)c(=O)n2C	-	-	-	-	-	-
CC12CCC(C(=O)NCCN3CCCCC3)(CC1=O)C2(C)C (stereo not drawn)	-	-	-	-	-	-
CCOc1ccc(C(=O)NCC(=O)OC2CCOC2=O)cc1OCC (stereo not drawn)	-	-	-	-	-	-
COCCCn1c(C)nc2c(c1=O)c1nc3ccccc3nc1n2CCc1ccccc1	80	-	-	-	-	-
c1ccc(-n2nnnc2SCc2ccccn2)cc1	-	-	88	-	-	-
Cc1c(NC(=O)CSc2n[nH]c(-c3ccccc3)n2)c(=O)n(-c2ccccc2)n1C	-	-	-	-	-	-
CCOc1ccc(CNc2ccc3c(c2)nc(C)n3C)cc1	-	-	-	-	-	-
C=C(C)C(=O)OC1(C(F)(F)F)Oc2cc(C)ccc2NC1=O (stereo not drawn)	-	-	63	-	-	-
COCCNC(=O)c1cc2c(-c3ccc(Cl)cc3)nn(C)c2s1	-	-	-	-	-	-
O=C(CCN1C(=O)C2C3C=CC(C3)C2C1=O)Nc1ccc(F)cc1 (stereo not drawn)	-	-	-	-	-	-
